Measured values published in PubChem BioAssay AID448 (National Center for Advancing Translational Sciences (NCATS), 2006).
Values joined by “and” are separate entries in the source; they are usually repeats but may differ in a detail not shown here. Identical values can stand only once. The campaign covered roughly 65,000 compounds. About 45 (0.07%) were called active. These entries were drawn from the full list. A number with no mark means an inactive call. Calls follow the shape of the full dose curve.

What follows are compounds tested on Schistosoma mansoni peroxiredoxin 2 (Prx2) (assay: Schistosoma Mansoni Peroxiredoxins (Prx2)). Conditions: S. mansoni Prx2 activity coupled to TGR/GSH (TGR is thioredoxin glutathione reductase), NADPH fluorescence loss, qHTS.
Method in brief: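 Coupled assay in which S. mansoni TGR passes NADPH reducing equivalents via glutathione to Prx2, which reduces H2O2. Compounds were preincubated 15 min at room temperature with 25 nM TGR/50 nM Prx2 mix. Kinetic NADPH fluorescence loss (ex 365/em 450 nm) was monitored.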
Potency is read from the fitted curve at half-maximal effect.

Row | SMILES | Potency
1 | c1ccc2nc(C3=NCCN3)cnc2c1 | > 57 µM
2 | Cc1[nH]c(N)nc(=S)c1CCCNc1ccccc1 | > 57 µM
3 | COc1ncc2nc(-c3ccc(Cl)cc3)c(=O)n(C)c2n1 | > 57 µM
4 | CCNc1ncc2ncc(=O)n(CCc3ccccc3)c2n1 | > 57 µM
5 | COc1ccccc1-c1cc(NCc2cccs2)ncn1 | > 57 µM
6 | O=C(c1csnn1)N1CCC2(CC1)CN(c1ncccn1)C2 | > 57 µM
7 | COCCn1c(=O)c(-c2cccc(F)c2)nc2cncnc21 | > 57 µM
8 | Cc1c2c(nc3ccccc13)-c1cccc(=O)n1C2 | > 57 µM
9 | O=C(c1ccco1)N1CCC[C@@]2(CCN(c3ccccc3)C2)C1 | > 57 µM
10 | COc1ccc(C(=O)N2CCC3(CC2)CCN(c2ccccn2)CC3)cc1 | > 57 µM
11 | CN(C)CC/C=C1\c2ccccc2CSc2ccccc21 | > 57 µM
12 | COc1ccccc1CNc1ncnc2ccc(-c3ccc4c(c3)OCO4)cc12 | > 57 µM
13 | CC(C)NC(=O)N1CCC2(CC1)CCN(C(=O)c1cccn1C)CC2 | > 57 µM
14 | COc1ccccc1CNc1ccnc(-c2c(C)noc2C)n1 | > 57 µM
15 | O=C(c1cnccn1)N1CCC[C@@]2(CCN(Cc3ccncc3)C2)C1 | > 57 µM
16 | COc1ccccc1N1CCN(CCN2C(=O)c3ccccc3C(C)(C)C2=O)CC1 | > 57 µM
17 | COC(=O)N1CCC2(CCCN(Cc3ccccc3OC)C2)CC1 | > 57 µM
18 | N#C/C(=C\c1ccc(O)c(O)c1)C(=O)NCc1ccccc1 | > 57 µM and > 11.4 µM
19 | COc1ccc(Oc2ncc3nc(-c4ccc(F)cc4)c(=O)n(C)c3n2)cc1 | > 57 µM
20 | O=C(c1csnn1)N1CCC[C@@]2(CCN(c3cccc(-c4ccccc4)c3)C2)C1 | > 57 µM
21 | Clc1ccc(C=Nc2ccc3c(c2)Cc2ccccc2-3)c(Cl)c1 | > 57 µM
22 | CC(=O)N1CCC2(CCCN(c3ncccn3)C2)CC1 | > 57 µM
23 | Cc1ccc(S(=O)(=O)NC(=O)NN2C[C@H]3CCC[C@@H]3C2)cc1 | > 57 µM

Row | SMILES | Potency
24 | COc1ccc2[nH]cc(CCNc3ncnc4ccc(-c5ccc(C(=O)N(C)C)cc5)cc34)c2c1 | > 57 µM
25 | N#C/C(=C\c1ccc(O)c(O)c1)C(N)=O | > 57 µM
26 | COC(=O)[C@@]1(Cc2ccc(F)cc2)[C@H]2c3cc(C(=O)N(C)C)n(CCc4c[nH]c5ccc(OC)cc45)c3C[C@H]2CN1C(=O)c1ccccc1 | > 57 µM
27 | CNc1ncnc2ccc(-c3cccc(NS(C)(=O)=O)c3)cc12 | > 57 µM
28 | Nc1ccc2[nH]cc(CCC(=O)O)c2c1 | > 57 µM
29 | O=c1c(-c2ccc(F)c(F)c2)nc2cncnc2n1-c1ccccc1 | > 57 µM
30 | COCCn1c(=O)c(-c2cccs2)nc2cnc(N3CCN(C)CC3)nc21 | > 57 µM
31 | O=C(O)c1nccnc1C(=O)Nc1ccc(Br)cn1 | > 57 µM
32 | Cc1nc2cnc(N3CCN(C)CC3)nc2n(CCC#N)c1=O | > 57 µM
33 | COc1ccccc1N1CCN(C[C@@H]2CN3C(=O)N(C)c4ccccc4C3=N2)CC1 | > 57 µM
34 | COC(=O)[C@@]1(Cc2ccc(OC)cc2)[C@H]2c3cc(C(=O)N4CCCC4)n(Cc4ccc(C(F)(F)F)nc4)c3C[C@H]2CN1C(=O)c1ccccc1 | > 57 µM
35 | CN(C)C(=O)c1ccc(-c2cncnc2Nc2ccccc2)cc1 | > 57 µM
36 | NC(=O)c1ccc(OC[C@H](O)CN2CC=C(c3ccc(F)cc3)CC2)cc1 | > 57 µM
37 | COc1ccc2c(=O)cc(-c3ccccc3)oc2c1O | > 57 µM
38 | NCCCNCCCCN(CCCN)/[N+]([O-])=N/O | > 57 µM
39 | OCCN1CCN(CC/C=C2\c3ccccc3Sc3ccc(C(F)(F)F)cc32)CC1 | > 57 µM
40 | COCCn1c(=O)c(-c2cc(F)cc(F)c2)nc2cncnc21 | > 11.4 µM
41 | Cc1c(S(=O)(=O)O)ccc(N=Nc2c(O)c(C(=O)O)cc3ccccc23)c1Cl | > 57 µM
42 | O=C(O)CS(=O)c1ccc2c3c(cccc13)C(=O)c1ccccc1-2 (centres undefined) | > 57 µM
43 | CC(C)NC(=O)N1CC[C@@]2(CCCN(C(=O)c3cccn3C)C2)C1 | > 57 µM
44 | COC(=O)N1CCC2(CCCN(c3ccncc3)C2)CC1 | > 57 µM
45 | COCCNc1ncnc2ccc(-c3cccnc3)cc12 | > 57 µM
46 | Cc1nc2cnc(N3CCN(C)CC3)nc2n(C[C@H]2CCCO2)c1=O | > 57 µM

Row | SMILES | Potency
47 | COc1ccc2[nH]cc(CCNc3cc(-c4ccccc4CN(C)C)ncn3)c2c1 | > 57 µM
48 | COc1ccc(CNc2ncncc2-c2ccccc2OC)c(OC)c1 | > 57 µM
49 | COc1ccccc1-c1nc(N2CCN(C)CC2)c2ccccc2n1 | > 57 µM
50 | C[C@]12CC[C@@H]3C(=CCc4cc(O)ccc43)[C@@H]1CCC2=O | > 57 µM
51 | CC(N)=NCc1cccc(CN)c1 | > 57 µM
52 | CN=C(NC#N)NCCSCc1nc[nH]c1C | > 57 µM
53 | ClC(Cl)(Cl)C(N1CCN(c2ccccc2)CC1)N1CCN(c2ccccc2)CC1 | > 57 µM
54 | COc1cccc(Cn2c(=O)cnc3cncnc32)c1 | > 57 µM
55 | Cc1ccc(NC(=O)c2cccc(N(C)C)c2)cc1NC(=O)c1ccc(O)cc1 | > 57 µM
56 | COc1ccc(Oc2ncc3nc(C)c(=O)n(-c4ccccc4)c3n2)cc1 | > 57 µM
57 | CC1=CC(=O)C2=C(C)C[C@H](O)[C@@H]3[C@@H](OC(=O)[C@H]3C)[C@H]12 | > 57 µM
58 | Cc1cnc(CNc2cc(-c3c(C)noc3C)ncn2)cn1 | > 57 µM
59 | COCCn1c(=O)c(-c2cc(F)cc(F)c2)nc2cnc(N3CCNCC3)nc21 | > 57 µM
60 | CCCC(C(=O)OCCN(CC)CC)(c1ccccc1)c1ccccc1 | > 57 µM
61 | O=c1cnc2cnc(Nc3ccccc3)nc2n1Cc1ccc(F)cc1 | > 57 µM
62 | O=C1C(c2ccccn2)=[N+]([O-])c2ccccc21 | > 57 µM
63 | CN(Cc1ccco1)c1ncncc1-c1ccoc1 | > 57 µM
64 | C[C@H]1O[C@@H](CC(=O)O)Cc2c1c(O)c1c(O)cc(-c3cc(=O)c4c(=O)c5c(c(=O)c=4c3=O)C[C@H](CC(=O)O)O[C@@H]5C)c(O)c1c2O | > 57 µM
65 | NS(=O)(=O)c1cc(Cl)c(Cl)c(S(N)(=O)=O)c1 | > 57 µM
66 | CCC(C)(C)N=C(NC#N)Nc1cccnc1 | > 57 µM
67 | COc1ccc(CNc2ncncc2-c2ccccc2C)c(OC)c1 | > 57 µM
68 | Cn1cc(-c2nc3cnc(N4CCNCC4)nc3n(CCc3ccccc3)c2=O)c2ccccc21 | > 57 µM
69 | CN(C)c1ccc(-c2nc(NCCN3CCOCC3)c3ccccc3n2)cc1 | > 57 µM
